Reference: PubChem BioAssay (NCATS)
Results filed as inconclusive are left out. Calls of active or inactive are those of the source. Unless noted, calls follow the shape of the dose curve; as a rule, active = well fitted curve in the direction sought with a large enough effect; inconclusive = small, poorly fitted or top-dose-only effect, or another doubt; inactive = no such curve, though single readings can be large; an effect the other way counts as inactive or inconclusive.

Legend:
[1] = qHTS to identify inhibitors of the type 1 interferon - major histocompatibility complex class I in skeletal muscle: primary screen against the NCATS Mechanism Interrogation Plate v5.0 (MIPE) Libary (AID 1347411); also: nearly all actives have a fitted effect of over 65% in size; also: potency is read from the fitted curve at half-maximal effect
How it was run: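 Luminescence from HiBiT-tagged endogenous HLA-B*08:01 served as the MHC class I read-out. CRISPR-engineered C25cl48 human myoblasts received 4.0 ng/ml IFN-beta plus compound for 24 hrs, with an 11-point, 1:3 series topping at 46 uM final.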

[2] = molecular target: Cytochrome P450 2D6 (Homo sapiens) (UniProt P10635); experiment: Cytochrome P450 family 2 subfamily D member 6 (CYP2D6) small molecule antagonists: luciferase biochemical (cell-free) qHTS assay (AID 1645840; active = well fitted curve in the direction sought with a large enough effect in the repeat runs; an effect the other way counts as inactive or inconclusive; also: potency is read from the fitted curve at half-maximal effect; nearly all actives have a fitted effect of over 55% in size)
How it was run: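 P450-Glo luminescent screen: recombinant CYP2D6 enzyme–proluciferin substrate mix preincubated with compound 10 min at room temperature, then NADPH regeneration added for 1 h at room temperature. Detection reagent added for 20 min; luciferin light read as relative luminescence units.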

[3] = molecular target: Cytochrome P450 2C9 (Homo sapiens) (UniProt P11712); experiment: Cytochrome P450 family 2 subfamily C member 9 (CYP2C9) small molecule antagonists: luciferase biochemical (cell-free) qHTS assay (AID 1645842; active = well fitted curve in the direction sought with a large enough effect in the repeat runs; an effect the other way counts as inactive or inconclusive; also: nearly all actives have a fitted effect of over 55% in size; also: potency is read from the fitted curve at half-maximal effect)
How it was run: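 Luminescence, after 20 min with luciferin detection reagent, reflected CYP2C9 turnover during a 1 h NADPH-driven reaction at 37C. Enzyme-substrate mix contained 0.4% bovine serum albumin and was preincubated with compound 10 min at room temperature.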

[4] = Primary qHTS for inhibitors of nuclear receptor binding SET domain protein 2 (NSD2) in an isogenic RCH-ACV NSD2 p.E1099K mutant (9B) (AID 1645876); also: nearly all actives have a fitted effect of over 70% in size; also: potency is read from the fitted curve at half-maximal effect
[5] = Primary qHTS for inhibitors of nuclear receptor binding SET domain protein 2 (NSD2) in an RCH-ACV wild type WT cells (2C) (AID 1645877); also: nearly all actives have a fitted effect of over 70% in size; also: potency is read from the fitted curve at half-maximal effect
[6] = molecular target: Phospholipid hydroperoxide glutathione peroxidase GPX4 (Homo sapiens) (UniProt P36969); experiment: Primary qHTS Assay for Inhibitors of Recombinant Selenoprotein Glutathione Peroxidase 4 (GPX4) (AID 1845192); conditions: outcome: dose series up to 50 µM unless noted; also: nearly all actives have a fitted effect of over 65% in size
How it was run: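 GR-coupled readout: 100 nM GR, 1 mM GSH, 0.5 mM NADPH; NADPH fluorescence (ex 340/em 450 nm) read at t=0 and after 15 min RT. GPX4 200 nM, preincubated 30 min with compound; substrate 0.5 mM CHP.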

[7] = qHTS drug screen for cell cycle checkpoint inhibitors in PARPi-resistant BRCA-mutant ovarian cancer cell lines. (AID 1963452; calls by dose curve; also: potency is read from the fitted curve at half-maximal effect); conditions: PEO1/OlaR viability, CellTiter-Glo luminescence, 96 h; for Z-AUC: stronger effect = lower value
How it was run: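 PEO1, PEO4 and PEO1/OlaR ovarian cancer cells, 600 per well, exposed 96 h at 37C to a dilution series. Viability read by CellTiter-Glo luminescence, normalized to DMSO and empty wells; activity summarized as Z-AUC.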

[8] = molecular target: Glutathione peroxidase 1 (Homo sapiens) (UniProt P07203); experiment: Primary qHTS Assay for Inhibitors of Recombinant Selenoprotein Glutathione Peroxidase 1 (GPX1) (AID 1845191); also: nearly all actives have a fitted effect of over 65% in size
How it was run: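 Recombinant GPX1 (10 nM final) was preincubated with compound for 30 min at room temperature, then reacted with 1 mM GSH, 0.5 mM CHP, 0.5 mM NADPH and 100 nM glutathione reductase; NADPH fluorescence (340/450 nm) was read at 0 and 15 min.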

[9] = NCATS anti-infectives library activity on HEK293 viability as a counter-qHTS vs the C. elegans viability qHTS (AID 1745854);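 also: HEK293 cells exposed to compounds for 24 hr before the viability read; % is scaled to controls: 0 for no effect and ±100 for the full control effect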
How it was run: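 Compounds were acoustically plated (several concentrations, 1:5, final up to 41.7 uM), then 1500 HEK293 cells added per well and incubated 24 hr at 37C, 5% CO2. CellTiter-Glo was added and luminescence read after 10 min.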

[10] = NCATS anti-infectives library activity on the primary C. elegans qHTS viability assay (AID 1745855; calls by dose curve; also: potency is read from the fitted curve at half-maximal effect)
How it was run: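 Viability read-out is GFP fluorescence of PE254-GFP-FLuc C. elegans, measured by laser cytometry (488 nm) at day 0, 3 and 7. Ten L1 worms per well were incubated 7 days at 21 °C with compounds and bacterial capsules in S medium.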

[11] = measured here: PEO1 parental Z-AUC

Phospholipid hydroperoxide glutathione peroxidase GPX4 (Homo sapiens), sequence (P36969 whole entry, looked up): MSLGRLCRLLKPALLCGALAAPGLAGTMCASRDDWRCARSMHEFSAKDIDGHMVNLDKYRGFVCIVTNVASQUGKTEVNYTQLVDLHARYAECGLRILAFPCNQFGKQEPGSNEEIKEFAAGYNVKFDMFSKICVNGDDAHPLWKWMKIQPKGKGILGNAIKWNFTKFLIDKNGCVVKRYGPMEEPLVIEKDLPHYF
Cytochrome P450 2C9 (Homo sapiens), sequence (P11712 whole entry, looked up): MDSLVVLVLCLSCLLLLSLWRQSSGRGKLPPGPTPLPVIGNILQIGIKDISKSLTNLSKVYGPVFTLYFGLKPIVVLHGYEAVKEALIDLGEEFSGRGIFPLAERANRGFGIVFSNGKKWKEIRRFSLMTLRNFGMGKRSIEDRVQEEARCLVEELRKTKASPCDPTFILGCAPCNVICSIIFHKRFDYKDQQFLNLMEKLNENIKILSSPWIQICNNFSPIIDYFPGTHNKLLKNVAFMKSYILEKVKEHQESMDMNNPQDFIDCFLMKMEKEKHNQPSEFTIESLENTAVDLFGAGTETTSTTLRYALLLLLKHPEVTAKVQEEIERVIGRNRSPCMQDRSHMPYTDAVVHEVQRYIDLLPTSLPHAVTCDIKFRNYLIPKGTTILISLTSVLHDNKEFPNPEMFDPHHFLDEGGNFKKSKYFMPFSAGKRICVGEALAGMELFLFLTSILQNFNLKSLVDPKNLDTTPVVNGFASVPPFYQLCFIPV
Glutathione peroxidase 1 (Homo sapiens), sequence (P07203 whole entry, looked up): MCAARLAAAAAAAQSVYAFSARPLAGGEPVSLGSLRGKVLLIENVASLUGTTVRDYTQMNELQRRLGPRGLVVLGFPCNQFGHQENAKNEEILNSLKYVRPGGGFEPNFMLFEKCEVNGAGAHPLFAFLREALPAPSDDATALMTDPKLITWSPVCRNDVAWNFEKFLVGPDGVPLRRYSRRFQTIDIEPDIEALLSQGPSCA
Cytochrome P450 2D6 (Homo sapiens), sequence (P10635 whole entry, looked up): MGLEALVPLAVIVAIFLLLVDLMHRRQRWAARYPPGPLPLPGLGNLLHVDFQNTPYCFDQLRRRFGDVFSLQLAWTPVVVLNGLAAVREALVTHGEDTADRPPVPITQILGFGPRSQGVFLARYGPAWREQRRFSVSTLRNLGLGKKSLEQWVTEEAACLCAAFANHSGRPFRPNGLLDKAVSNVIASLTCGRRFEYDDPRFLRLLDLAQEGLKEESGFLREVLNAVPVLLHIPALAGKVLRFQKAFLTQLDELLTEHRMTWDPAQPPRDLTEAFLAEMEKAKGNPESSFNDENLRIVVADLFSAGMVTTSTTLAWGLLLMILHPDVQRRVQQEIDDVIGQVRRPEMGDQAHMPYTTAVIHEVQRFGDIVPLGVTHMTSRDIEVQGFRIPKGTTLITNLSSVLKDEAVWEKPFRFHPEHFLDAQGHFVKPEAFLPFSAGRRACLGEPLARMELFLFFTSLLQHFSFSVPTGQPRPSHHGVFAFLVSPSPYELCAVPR

## O=C(/C=C/c1cccnc1)NCCCCC1CCN(C(=O)c2ccccc2)CC1
[1]
  Potency: inactive
[2]
  Potency: 16.9 µM (active)
[3]
  Potency: 13.5 µM (active)
[4]
  Potency: 0.0019 µM (active)
[5]
  Potency: 0.0047 µM (active)
[6]
  Potency: inactive
[7]
  Potency: 0.0436 µM (active)
[7]; [11]
  Z-AUC: -2.84
[7]; measured here: PEO4 Z-AUC
  Z-AUC: -2.61

## Cn1cc(/C=C2\C(=O)Nc3cccnc32)c2ccccc21
[1]
  Potency: 29.4 µM (active)
[3]
  Potency: inactive
[4]
  Potency: 5.25 µM (active)
[5]
  Potency: 8.33 µM (active)
[6]
  Potency: inactive
[7]
  Z-AUC: 1.01 (inactive)
[7]; [11]
  Z-AUC: 0.388
[7]; measured here: PEO4 Z-AUC
  Z-AUC: -0.377

## NS(=O)(=O)c1ccc(Cc2c(-c3cccc(-c4ccccc4)c3)nn(-c3nc(C(=O)O)cs3)c2CC2CC2)cc1
[1]
  Potency: inactive
[3]
  Potency: 21.3 µM (active)
[8]
  Potency: inactive
[7]
  Z-AUC: -1.08 (inactive)
[7]; [11]
  Z-AUC: -0.77
[7]; measured here: PEO4 Z-AUC
  Z-AUC: -1.44

## CC#Cc1cncc(-c2ccc3c(c2)[C@@]2(N=C(C)C(N)=N2)C2(CCC(OC)CC2)C3)c1 (some centres not stated)
[1]
  Potency: inactive
[4]
  Potency: inactive
[5]
  Potency: inactive
[9]
  Potency: inactive
[8]
  Potency: inactive
[6]
  Potency: inactive
[7]
  Z-AUC: 1.27 (inactive)
[7]; [11]
  Z-AUC: 0.521
[7]; measured here: PEO4 Z-AUC
  Z-AUC: 0.345

## COC[C@@H](c1ccc(C(F)(F)F)cc1)N1CCN(C2(C)CCN(C(=O)c3c(C)ncnc3C)CC2)C[C@@H]1C
[1]
  Potency: inactive
[4]
  Potency: inactive
[5]
  Potency: inactive
[9]
  Potency: inactive
[8]
  Potency: inactive
[6]
  Potency: inactive
[7]
  Z-AUC: 1.18 (inactive)
[7]; [11]
  Z-AUC: 1.03
[7]; measured here: PEO4 Z-AUC
  Z-AUC: 0.78

## CC(=O)N1c2ccc(-c3ccc(C(=O)O)cc3)cc2[C@H](Nc2ccc(Cl)cc2)C[C@@H]1C
[1]
  Potency: inactive
[4]
  Potency: 0.0934 µM (active)
[5]
  Potency: 0.0934 µM (active)
[9]
  Potency: inactive
[10]
  Potency: 23 µM (active)
[8]
  Potency: inactive
[7]
  Z-AUC: -0.689 (inactive)
[7]; [11]
  Z-AUC: -0.385
[7]; measured here: PEO4 Z-AUC
  Z-AUC: -0.741

## c1ccc(CNCc2ccc(CN3CCCNCCNCCCNCC3)cc2)nc1
[1]
  Potency: inactive
[4]
  Potency: inactive
[5]
  Potency: inactive
[9]
  Potency: inactive
[8]
  Potency: inactive
[6]
  Potency: inactive
[7]
  Z-AUC: 1.17 (inactive)
[7]; [11]
  Z-AUC: 1.27
[7]; measured here: PEO4 Z-AUC
  Z-AUC: 1.11

## NC1=N[C@@]2(c3cc(NC(=O)c4ccc(F)cn4)ccc3F)COC[C@H]2CS1
[1]
  Potency: inactive
[4]
  Potency: inactive
[5]
  Potency: inactive
[9]
  Potency: inactive
[8]
  Potency: inactive
[7]
  Z-AUC: 1.41 (inactive)
[7]; [11]
  Z-AUC: 0.672
[7]; measured here: PEO4 Z-AUC
  Z-AUC: 0.598
